Source: PubChem BioAssay
Where “and” joins values, the source holds several entries; their conditions need not be identical. Equal values may be shown once. Values without a mark were called inactive. The rule behind the calls is not given here.

system: Aerobactin synthetase IucA (Klebsiella pneumoniae hvKP1); experiment: Biochemical IucA enzyme inhibition primary screen of the Spectrum library (AID 1346200); settings: malachite green pyrophosphate, A620, at 8 µM, active compounds read low;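 note: 100% = wells without compound and 0% = wells lacking enzyme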

SMILES	activity remaining
CC1(C)C[C@@H](O)[C@]2(C)CC[C@]3(C)C(=CCC4[C@@]5(C)CC[C@H](O)[C@](C)(CO)C5CC[C@]43C)[C@@H]2C1 (some centres undefined)	100%
Oc1cc(O)c2c(c1)O[C@H](c1cc(O)c(O)c(O)c1)[C@H](O)C2	116%
O=C(/C=C/c1ccccc1)c1ccc(O)cc1O	96.4%
CC1(C)CCC[C@@]2(C)C1[C@@H](O)C[C@]1(C)C2CC[C@@H]2[C@@]3(C)CC[C@H](C(C)(C)O)[C@@H]3CC[C@@]21C (some centres undefined)	99.1%
O=C1CC(c2ccc(O)cc2)Oc2ccccc21 (centres undefined)	92%
CC(=O)[C@@]1(O)CCC2C3C=C(Cl)C4=CC(=O)[C@@H]5CC5[C@]4(C)C3CC[C@@]21C (some centres undefined)	105%
CC1(C)C2CC[C@]3(C)C(C(=O)C=C4[C@H]5C[C@@](C)(C(=O)O)CC[C@]5(C)CC[C@]43C)[C@@]2(C)CC[C@@H]1O (some centres undefined)	109%
CCCCCc1c2c(cc(O)c1C(=O)O)OC(=O)c1c(cc(OC)cc1C(=O)CCCC)O2	121%
CO/N=C(/C(=O)N[C@@H]1C(=O)N2C(C(=O)O)=C(CSc3nc(=O)c(O)nn3C)CS[C@H]12)c1csc(N)n1	110%
CO/N=C(/C(=O)N[C@@H]1C(=O)N2C(C(=O)O)=C(COC(C)=O)CS[C@H]12)c1csc(N)n1	117%
NS(=O)(=O)c1cc2c(cc1C(F)(F)F)NCNS2(=O)=O	107%
NC(Cc1c[nH]c2ccccc12)C(=O)O (centres undefined)	107%
CC(=O)O[C@@](C)(CCC=C(C)C)C1CC=C(C)CC1 (some centres undefined)	91.6%
COc1cc2c(cc1OC)C(=O)C(CC1CCN(Cc3ccccc3)CC1)C2 (centres undefined)	107%
O=C(O)C1=C(CSc2nnnn2CS(=O)(=O)O)CS[C@@H]2C(NC(=O)[C@H](O)c3ccccc3)C(=O)N12 (some centres undefined)	116%
C[C@@H]1CC[C@@]23CCC4(C)[C@@](C=CC5[C@@]6(C)CC[C@H](O)C(C)(C)C6CC[C@]54C)(OC2=O)C3[C@H]1C (some centres undefined)	99.4%
CC(C)c1c(O)ccc2c1CCC1[C@@](C)(C=O)CCC[C@]21C (some centres undefined)	99.8%
CC(=O)OC1CCC2(C)C(=CC=C3C2CCC2(C)C3CCC2C(C)/C=C/C(C)C(C)C)C1(C)C (centres undefined)	125%
CN(C)c1ccc2nc3ccc(=[N+](C)C)cc-3sc2c1	104%
C[C@H](CC(=O)C(O)C(C)(C)O)[C@H]1C(=O)C[C@@]2(C)C3=CCC4C(C)(C)[C@@H](O[C@@H]5OC[C@@H](O)[C@H](O)[C@H]5O)CC[C@@]45C[C@@]35[C@@H](O)C[C@]12C (some centres undefined)	109%

SMILES	activity remaining
COCCCOc1cc(C[C@@H](C[C@H](N)[C@@H](O)C[C@H](C(=O)NCC(C)(C)C(N)=O)C(C)C)C(C)C)ccc1OC	107%
CCN1C[C@]2(OC(=O)c3ccccc3NC(C)=O)CCC(OC)[C@]34C1[C@H](CC23)[C@@]1(O)CC(OC)[C@H]2CC4C1(O)[C@H]2OC (some centres undefined)	95.9%
CC1=CCc2c(cc3oc(C)cc(=O)c3c2O)OC1	120%
CC12CCC3C(=CCc4cc(O)ccc43)C1CCC2=O (centres undefined)	108%
COc1ccc(C[C@H](N)C(=O)N[C@@H]2[C@@H](CO)OC(n3cnc4c(N(C)C)ncnc43)[C@@H]2O)cc1 (some centres undefined)	87.5%
CC1=CC2C(C(C)C)CCC(C)(O)C2CC1 (centres undefined)	89.3%
CC[C@H]1OC(=O)C[C@@H](O)[C@H](C)[C@@H](O[C@@H]2O[C@H](C)[C@@H](O[C@H]3C[C@@](C)(O)[C@@H](O)[C@H](C)O3)[C@H](N(C)C)[C@H]2O)[C@@H](CC=O)C[C@@H](C)C(=O)/C=C/C(C)=C/[C@@H]1CO[C@@H]1O[C@H](C)[C@@H](O)[C@@H](OC)[C@H]1OC	112%
C=C1[C@H]2CC[C@@]3(C)[C@H](c4ccoc4)OC(=O)C[C@]13O[C@H]1C[C@H](O)C(C)(C)[C@H](CC(=O)OC)[C@]12C	107%
CC(=O)OCC(=O)[C@@]12OC(C)(C)O[C@@H]1CC1C3C[C@H](F)C4=CC(=O)C=C[C@]4(C)[C@@]3(F)[C@@H](O)C[C@@]12C (some centres undefined)	100%
CC(C)CC1C(=O)N2CCC[C@H]2C2(O)O[C@](NC(=O)C3C=C4c5cccc6[nH]c(Br)c(c56)C[C@H]4N(C)C3)(C(C)C)C(=O)N12 (some centres undefined)	113%
Cc1occc(=O)c1O	102%
O=c1cc(-c2ccccc2)oc2cc(O)c(O)c(O)c12	122%
CC(=O)OCC(CCn1cnc2cnc(N)nc21)COC(C)=O	121%
C/C=C\C1=C(C(=O)O)N2C(=O)C(NC(=O)C(N)c3ccc(O)cc3)C2SC1 (centres undefined)	115%
C=C[C@@](C)(O)CCC1C(=C)CCC2[C@@](C)(CO)CCC[C@]12C (some centres undefined)	117%
NCCOB(c1ccccc1)c1ccccc1	97.5% and 103%
CC(C)c1c(O)ccc2c1CCC1[C@@](C)(CO)CCC[C@]21C (some centres undefined)	101%
C=C1C(N)CC2CC1C2(C)C (centres undefined)	96.6%
CC1(C)S[C@@H]2[C@H](NC(=O)[C@@H](N)c3ccc(O)cc3)C(=O)N2[C@H]1C(=O)O	99.8%
